Source: PubChem
Sampled rows, rich in hits. Any-hit rate of the full collection: about 2.4%.
GLS inh: glutaminase GLS (human) inhibition. GLS enzymatic activity, qHTS titration. O94925. 410,000 tested, 0.21% active. Potency, µM (top dose mostly 45.5 µM), hits mostly inhibitors
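hKGA in 45 mM KH2PO4 (pH 8.2), 0.02% Tween-20 with compound, then 1mM L-Glutamine (stock as added) plus glutamate oxidase/HRP/Amplex red coupling mix. Fluorescence read initially and after 30 min at RT; signal change reflects glutamate formation.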
Pol eta inh-1: blocks human DNA polymerase eta activity; Q9Y253; Potency, µM (series often up to 114 µM), actives largely listed as inhibitors; AID 588591; recombinant Pol eta, fluorescent DNA replication assay; 390,000 tested, 1.2% active
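Pol eta (10 nM) was preincubated with compounds for 15 min at room temperature, after which fluorescent replication substrate (50 nM final) was added to start the reaction. Fluorescence was read kinetically at 0 and 10 min.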
Pol beta inh: DNA polymerase beta (human) inhibition. 340,000 tested, 1.3% active. AID 485314. Pol beta primer extension/strand displacement, fluorescence kinetic. Potency, µM (series often up to 114 µM), hits mostly inhibitors
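Kinetic readout of DNA synthesis with strand displacement by Pol beta. Compound and 10 nM enzyme sit 15 min at room temperature; 50 nM substrate starts the reaction, read immediately and at 10 min.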
POLI inh: blocks human DNA polymerase iota activity; Pol iota fluorescent replication assay, 10 min; 390,000 tested, 1% active; Q9UNA4; Potency, µM (highest dose often 115 µM), usual class: inhibitors
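Fluorescent replication assay read twice, at 0 min and 10 min after adding 50 nM (final) substrate. Enzyme (10 nM) and compounds were first incubated 15 min at room temperature; enzyme-free buffer wells were negative controls.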
Pol kappa inh-1: blocks human DNA polymerase kappa activity; purified Pol kappa, fluorescent DNA synthesis assay, 10 min; Potency, µM (top dose mostly 107 µM), hits mostly inhibitors; AID 588579; 400,000 tested, 0.53% active; Q9UBT6
Target sequence (Q9UBT6 whole entry, looked up): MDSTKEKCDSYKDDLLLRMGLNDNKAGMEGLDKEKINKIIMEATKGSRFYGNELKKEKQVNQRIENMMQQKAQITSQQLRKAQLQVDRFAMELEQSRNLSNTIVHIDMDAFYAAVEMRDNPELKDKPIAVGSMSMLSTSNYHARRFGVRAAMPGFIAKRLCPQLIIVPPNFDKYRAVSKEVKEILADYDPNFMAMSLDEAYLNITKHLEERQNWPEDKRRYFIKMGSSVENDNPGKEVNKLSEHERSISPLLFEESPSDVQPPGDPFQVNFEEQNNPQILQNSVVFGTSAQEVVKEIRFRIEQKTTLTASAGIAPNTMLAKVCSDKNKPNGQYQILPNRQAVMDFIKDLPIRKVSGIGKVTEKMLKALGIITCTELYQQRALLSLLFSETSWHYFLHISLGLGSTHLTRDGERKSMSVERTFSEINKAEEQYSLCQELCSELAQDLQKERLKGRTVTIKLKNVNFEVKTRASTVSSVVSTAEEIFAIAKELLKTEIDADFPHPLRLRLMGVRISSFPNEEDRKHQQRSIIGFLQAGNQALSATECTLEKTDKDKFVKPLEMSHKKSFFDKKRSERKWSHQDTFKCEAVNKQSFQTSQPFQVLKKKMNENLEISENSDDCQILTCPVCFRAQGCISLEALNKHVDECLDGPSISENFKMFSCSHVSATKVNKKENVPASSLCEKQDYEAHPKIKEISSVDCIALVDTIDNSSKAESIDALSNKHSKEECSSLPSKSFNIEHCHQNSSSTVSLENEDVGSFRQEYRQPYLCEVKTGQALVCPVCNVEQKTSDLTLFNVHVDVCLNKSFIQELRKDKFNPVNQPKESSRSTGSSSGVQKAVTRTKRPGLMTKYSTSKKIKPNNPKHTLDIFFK
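Kinetic fluorescence readout at 0 and 10 min followed reaction start with substrate at 50 nM final. Beforehand, enzyme (10 nM Pol kappa) stood 15 min with compound at room temperature; buffer-only wells were negative controls.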
GCN5L2 inh: GCN5L2 (KAT2A) acetyltransferase inhibition; GCN5L2 HAT assay, ThioGlo1 CoA-SH fluorescence; Potency, µM (top dose mostly 58.9 µM), actives largely listed as inhibitors; 390,000 tested, 0.21% active; AID 504327
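Titration-based screen in which CoA formation is detected via maleimide probe ThioGlo1 (50uM) turning fluorescent on thiol reaction; substrates H3(1-25) 75uM and acetyl-CoA 70uM, GCN5L2 20nM, 20 min incubation at room temperature.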
GALK confirm: galactokinase (human) inhibition, confirmation. shares compounds with Pol eta inh-1. purified GALK, Kinase-Glo ATP depletion luminescence. Potency, µM (top dose mostly 115 µM), usual class: inhibitors. 150 tested, 70% active. AID 2015
GALK redox cs: redox cycling activity in phenol red-HRP assay | shares compounds with Pol eta inh-1 | Phenol red-HRP H2O2 redox cycling, absorbance 600 nm | Potency, µM (top dose mostly 115 µM), hits mostly inhibitors | 150 tested, 40% active
HEK293 tox: counter-screen for GALK inhibitors: HEK293 cell cytotoxicity; shares compounds with Pol eta inh-1; HEK-293 viability, ATP luminescence (CellTiter-Glo), 24/48 h; Potency, µM (series often up to 46.1 µM), most hits filed as inhibitors; 170 tested, 10% active
Pol kappa inh-2: Pol kappa (human) inhibition, cherry-pick confirmation; 920 tested, 76% active; shares compounds with Pol eta inh-1; purified Pol-kappa, fluorescent strand-displacement substrate; Potency, µM, most hits filed as inhibitors
Pol eta inh-2: confirmation of human DNA polymerase eta inhibitors; shares compounds with Pol eta inh-1; Pol eta primer extension, TAMRA/BHQ fluorescence, 10 min; Potency, µM, actives largely listed as inhibitors; 2,600 tested, 64% active; AID 720502
Of the large screens only hits and unclear results are named; the others gave an inactive call (follow-up assays come after a bar, where shown). Calls follow the shape of the dose curve; as a rule, active = well fitted curve in the direction sought with a large enough effect; inconclusive = small, poorly fitted or top-dose-only effect, or another doubt; inactive = no such curve, though single readings can be large; an effect the other way counts as inactive or inconclusive.

CCOc1ccc(-n2c(SCC(=O)N3CCCCC3)nc3c([nH]c4ccccc43)c2=O)cc1	none
CN(C)c1ccc(/C=C2\C(Cl)=Cc3ccccc32)cc1	none (no result: GLS inh, Pol eta inh-1, Pol beta inh, GCN5L2 inh)
COC/C=C/C1=CC2=CC(=O)C(C)(OC(=O)c3cnc4ccccc4n3)C(=O)C2=CN1C1CCCCC1 (stereo not given)	none (no result: GLS inh, Pol eta inh-1, POLI inh, Pol kappa inh-1)
O=C(O)CN1C(=O)/C(=C\c2cc(Br)ccc2OCc2ccccc2F)SC1=S	Pol eta inh-1 inconclusive, Pol beta inh inconclusive, GCN5L2 inh inconclusive | Pol eta inh-2 inconclusive
COC1=C(N)C(=O)c2nc(-c3nc(C(=O)O)c(C)c(-c4ccc(OC)c(OC)c4O)c3N)ccc2C1=O	Pol eta inh-1 3.5µM, Pol beta inh 10µM, POLI inh 0.89µM, Pol kappa inh-1 50µM | GALK confirm inconclusive | GALK redox cs 0.94µM | HEK293 tox 0.013µM
CCc1ccc(N=C2NC(=O)/C(=C/c3cc(OC)c(OC)c(OC)c3)S2)cc1	none
CSc1ccc(C2C(C#N)=C(N)Oc3c2ccc(=O)c2c(C)oc(C)c32)cc1 (stereo not given)	Pol eta inh-1 11µM, Pol beta inh inconclusive, POLI inh inconclusive, Pol kappa inh-1 50µM, GCN5L2 inh inconclusive | Pol eta inh-2 inconclusive
CCc1nnc(SCc2nc(-c3ccc(OC)c(OC)c3)oc2C)c2cc3sc(C)cc3n12	none
NC(=O)COc1ccc2cc(-c3ccccc3)c(=O)oc2c1	none
COc1ccc(OC)c(CNC(=O)c2cc3c(-c4ccc(OC)c(OC)c4)nn(C)c3s2)c1	none
Cc1oc2c(c1C(=O)O)C(=O)c1ccccc1C2=O	POLI inh inconclusive
Nc1ccc(-c2c3ccc(=O)cc-3oc3cc(O)ccc23)cc1C(=O)O	Pol eta inh-1 20µM, Pol beta inh 45µM, POLI inh 25µM, Pol kappa inh-1 79µM | Pol kappa inh-2 15 | Pol eta inh-2 30
COc1ccc(S(=O)(=O)CC(=O)c2cc3cc(Br)ccc3oc2=O)cc1	GLS inh inconclusive, Pol eta inh-1 28µM, Pol beta inh 10µM, POLI inh 13µM, Pol kappa inh-1 inconclusive, GCN5L2 inh inconclusive | Pol eta inh-2 inconclusive
O=c1cc(-c2cc(O)c(O)c(O)c2)oc2cc(O)cc(O)c12	Pol kappa inh-1 0.4µM (no result: GLS inh, Pol eta inh-1, Pol beta inh, POLI inh) | GALK confirm 42µM | GALK redox cs inactive | HEK293 tox inactive
CSCC[C@H](N)C(=O)N[C@@H](CCCN=C(N)N)C(=O)N[C@@H](Cc1ccccc1)C(=O)N[C@@H](Cc1ccccc1)C(=O)N[C@H](C(=O)O)C(C)C	none (no result: GLS inh, Pol eta inh-1, Pol beta inh, POLI inh)
COc1cc(/C=C/c2ccc3cccc([N+](=O)[O-])c3n2)ccc1OCC(=O)O	GLS inh inconclusive, Pol eta inh-1 20µM, Pol beta inh inconclusive, POLI inh inconclusive, Pol kappa inh-1 inconclusive | Pol kappa inh-2 inconclusive | Pol eta inh-2 76
COc1ccc(C(=O)OCc2cc(=O)n3nc(-c4cccs4)sc3n2)cc1	Pol eta inh-1 inconclusive, Pol beta inh inconclusive, POLI inh inconclusive | Pol eta inh-2 inconclusive
CC1(C)S[C@@H]2[C@H](NC(=O)[C@H](N)c3ccc(O)cc3)C(=O)N2[C@H]1C(=O)O	Pol eta inh-1 inconclusive, POLI inh inconclusive, Pol kappa inh-1 50µM | Pol eta inh-2 38
O=C(NN=Cc1ccc(O)cc1)C(=O)NN=Cc1ccc(O)cc1	none (no result: Pol beta inh, GCN5L2 inh)
CC1CCC2(C1)N=C(Nc1nc3ccccc3o1)NC1=C2C(=O)CCC1 (stereo not given)	none (no result: GLS inh, Pol eta inh-1, Pol beta inh, POLI inh, Pol kappa inh-1, GCN5L2 inh) | HEK293 tox inconclusive
Cc1cc(C)nc(NN2C(=O)/C(=C/c3ccc(O)cc3)SC2=S)n1	Pol eta inh-1 inconclusive, Pol beta inh inconclusive, POLI inh 32µM, GCN5L2 inh inconclusive | Pol eta inh-2 76
COc1cc(C2C3=C(Nc4nc(N)[nH]c(=O)c42)c2ccccc2C3=O)ccc1O (stereo not given)	Pol eta inh-1 22µM, POLI inh 14µM, Pol kappa inh-1 89µM | Pol eta inh-2 38
C#CCN(Cc1ccc(OC)cc1)S(=O)(=O)C=C	none (no result: GLS inh, Pol eta inh-1, Pol beta inh, GCN5L2 inh)
CCOC(=O)c1c(C)[nH]c(C)c1S(=O)(=O)N1CCCC(C(=O)NCc2ccc(Cl)cc2)C1 (stereo not given)	none
Cc1ccc(NC(=O)Cn2c(=O)c3cccn3c3ccccc32)c(C)c1	none
CC1(C)N=C(Nc2nc3ccccc3o2)NC2=C1C(=O)CCC2	none (no result: GLS inh, Pol eta inh-1, Pol beta inh, POLI inh, Pol kappa inh-1, GCN5L2 inh) | HEK293 tox inactive
Cc1cc(NS(=O)(=O)c2ccc(NC(=O)/C=C/c3ccc(C)o3)cc2)nc(C)n1	GLS inh 10µM, Pol eta inh-1 45µM | Pol eta inh-2 76
Cc1ccc(OCCCC(=O)NCc2ccco2)c(C)c1	none (no result: GLS inh, Pol eta inh-1, POLI inh, Pol kappa inh-1)
Oc1c(Br)cc(Br)c(/C=N/n2c(-c3ccccc3)n[nH]c2=S)c1Br	Pol eta inh-1 35µM, Pol beta inh inconclusive, POLI inh 28µM, Pol kappa inh-1 inconclusive, GCN5L2 inh 28µM | Pol kappa inh-2 inconclusive | Pol eta inh-2 inconclusive
O=C(c1coc(=O)c(Br)c1)N1CCCc2ccccc21	Pol eta inh-1 11µM, Pol beta inh 25µM, POLI inh 16µM, Pol kappa inh-1 32µM | Pol kappa inh-2 42 | Pol eta inh-2 38
CCCCCC[C@@H](CCC)C(=O)O	none (no result: Pol eta inh-1, Pol beta inh, POLI inh, Pol kappa inh-1, GCN5L2 inh)
CC1=NN(Cc2cc(C(C)(C)C)c(O)c(C(C)(C)C)c2)C(=O)C1	POLI inh inconclusive
O=C(c1cc(-c2ccco2)on1)N1CCCc2ccccc21	Pol eta inh-1 79µM, Pol beta inh 35µM, POLI inh inconclusive, Pol kappa inh-1 79µM | Pol eta inh-2 inconclusive
